From the supplement of paper PMC7695840
Where a name gives a salt, the structure may show the parent alone.

Assays:
[1] = tested on: Staphylococcus aureus MW2 delta-mecA (mecA-); test: normalized GFP fluorescence (growth of mecA- strain) (fraction of control range); higher = more growth of mecA- strain; details: compound concentration: 150 uM; cefoxitin: subinhibitory; fluorescent label: GFP
Summary of the method: (§1)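 Pre-induced S. aureus MW2 cells with the gene (DsRed) and without it (GFP) were mixed 1:1 in LB holding a subinhibitory antibiotic dose set daily and grown on 150 μM compound (1.5% DMSO) in 1536-well plates, single replicate, for 20 h at 37 °C. DsRed (540/590) and GFP (485/520) readings were scaled per plate between single-strain control medians. Plates with high untreated ratios and rows with DsRed/GFP >10 were excluded.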

[2] = tested on: Staphylococcus aureus MW2 (mecA+); test: normalized DsRed fluorescence (growth of mecA+ strain) (fraction of control range); higher = more growth of mecA+ strain; details: compound concentration: 150 uM; cefoxitin: subinhibitory; fluorescent label: DsRed
Summary of the method: as §1

Row | Compound | normalized GFP fluorescence [1] | normalized DsRed fluorescence [2]
1 | COC(=O)[C@@H]1CC2=CC(=O)CC[C@]2(C)[C@@]23O[C@@H]2C[C@@]2(C)[C@@H](CC[C@@]24CCC(=O)O4)[C@H]13 [Eplerenone] | 0.583 | 0.645
2 | N[C@H]1C(O)O[C@H](CO)[C@@H](O)[C@@H]1O (stereo partly drawn) | 0.468 | 0.564
3 | CC(=O)NS(=O)(=O)c1ccc(N)cc1 | 0.792 | 0.694
4 | Cc1ncc(CO)c(CO)c1O | 0.208 | 0.816
5 | COC(=O)C1=C(C#N)NC(C)=C(C(=O)OC(C)C)C1c1cccc([N+](=O)[O-])c1 (stereo not drawn) [Nilvadipine (ARC029)] | 0.333 | 1.55
6 | Nc1ccn([C@@H]2CS[C@H](CO)O2)c(=O)n1 | 0.367 | 0.767
7 | c1ccc(CN(CC2=NCCN2)c2ccccc2)cc1 | 0.974 | 0.762
8 | CC(=O)O[C@H]1CC[C@@]2(C)C(=CC[C@@H]3[C@@H]2CC[C@]2(C)C(c4cccnc4)=CC[C@@H]32)C1 [Abiraterone Acetate (CB7630)] | 0.278 | 0.65
9 | COc1cc2nccc(Oc3ccc(NC(=O)C4(C(=O)Nc5ccc(F)cc5)CC4)cc3)c2cc1OC [Cabozantinib malate] | 0.367 | 0.686
10 | OC(CCN1CCCCC1)(c1ccccc1)C1CCCCC1 (stereo not drawn) | 0.277 | 0.789
11 | OC[C@H]1O[C@H]([S-])[C@H](O)[C@@H](O)[C@@H]1O.[Au+] | 0.232 | 0.538
12 | CNC(C)C1CCC(N)C(OC2C(N)CC(N)C(OC3OCC(C)(O)C(NC)C3O)C2O)O1 (stereo not drawn) | 0.397 | 0.522
13 | Cc1nnc(NS(=O)(=O)c2ccc(N)cc2)s1 | 0.326 | 1.88
14 | COc1cc(/C=C/C(=O)N2CCN(CC(=O)N3CCCC3)CC2)cc(OC)c1OC [Cinepazide maleate] | 0.547 | 0.533
15 | C#C[C@]1(O)CC[C@H]2[C@@H]3CCC4=CC(=O)CC[C@@H]4[C@H]3CC[C@@]21C [Norethindrone (Norethisterone)] | 0.268 | 0.621
16 | NCc1ccc(S(N)(=O)=O)cc1 | 0.22 | 0.71
17 | Cc1cc(NS(=O)(=O)c2ccc(N)cc2)no1 | 0.0197 | 0.744
18 | NCCc1ccc(O)c(O)c1 | 0.483 | 0.728
19 | CCN1CCCC1CNC(=O)c1cc(S(=O)(=O)CC)c(N)cc1OC (stereo not drawn) [Amisulpride] | 0.514 | 0.816
20 | COc1ccccc1OCCNCC(O)COc1cccc2[nH]c3ccccc3c12 (stereo not drawn) | 0.0386 | 1.17

Row | Compound | normalized GFP fluorescence [1] | normalized DsRed fluorescence [2]
21 | CC(C)NCC(O)COc1ccc(CCOCC2CC2)cc1 (stereo not drawn) [Betaxolol hydrochloride (Betoptic)] | 0.372 | 0.674
22 | CC(C(=O)O)c1ccc(C(=O)c2cccs2)cc1 (stereo not drawn) | 0.344 | 0.423
23 | Nc1ccn([C@H]2CC[C@@H](CO)O2)c(=O)n1 | 0.265 | 0.779
24 | CO[C@H]1O[C@@H]2O[C@@]3(C)CC[C@H]4[C@H](C)CC[C@@H]([C@H]1C)[C@@]24OO3 | 0.327 | 1.13
25 | Cc1ccccc1C(OCCN(C)C)c1ccccc1 (stereo not drawn) | 0.779 | 1.23
26 | COc1cc2/c(=N/c3ccc(Br)cc3F)nc[nH]c2cc1OCC1CCN(C)CC1 [Vandetanib (Zactima)] | 0.22 | 1.19
27 | CCS(=O)(=O)CCn1c([N+](=O)[O-])cnc1C | 0.603 | 1.08
28 | CC1=C(C(=O)O)N2C(=O)[C@@H](NC(=O)[C@H](N)c3ccc(O)cc3)[C@H]2SC1 | 0.0167 | 1.2
29 | Cc1ncc([N+](=O)[O-])n1CC(C)O (stereo not drawn) [Secnidazole (Flagentyl)] | 0.266 | 0.482
30 | CC#C[C@]1(O)CC[C@H]2[C@@H]3CCC4=CC(=O)CCC4=C3[C@@H](c3ccc(N(C)C)cc3)C[C@@]21C | 0.622 | 0.695
31 | CC(=O)N(O)CCCCCNC(=O)CCC(=O)N(O)CCCCCNC(=O)CCC(=O)N(O)CCCCCN | 0.272 | 1.26
32 | Cc1cc(C(C)(C)C)c(O)c(C)c1CC1=NCCN1 [Oxymetazoline hydrochloride] | 0.135 | 1.28
33 | COC(=O)[C@H]1[C@H]2C[C@@H]3c4[nH]c5cc(OC)ccc5c4CCN3C[C@H]2C[C@@H](OC(=O)c2cc(OC)c(OC)c(OC)c2)[C@@H]1OC | 0.0258 | 1.04
34 | CCN(CCCc1ccccc1)CCCc1ccccc1 | 0.1 | 1.17
35 | CC(C)n1c(/C=C/C(O)CC(O)CC(=O)O)c(-c2ccc(F)cc2)c2ccccc21 (stereo not drawn) | 0.0168 | 0.369
36 | C[C@]12C=CC(=O)C=C1CC[C@@H]1[C@@H]2C(=O)C[C@@]2(C)[C@H]1CC[C@]2(O)C(=O)CO | 0.371 | 0.647
37 | CCN(CCO)CCCC(C)Nc1ccnc2cc(Cl)ccc12 (stereo not drawn) | 0.323 | 1.33
38 | CC(=O)OCC[N+](C)(C)C | 0.311 | 0.859
39 | C[C@H]1C[C@@H]2[C@H]([C@@H](O)C[C@@]3(C)[C@H]2CC[C@]3(O)C(=O)COC(=O)CCC(=O)O)[C@@]2(C)C=CC(=O)C=C12 | 0.634 | 0.526
